Drawing on PubChem BioAssay (NCATS), this text covers Potency and activity change, negative = inhibition for 24 compounds.

Results filed as inconclusive are left out. Values without a mark were called inactive. The source made the active and inactive calls. The call rests on the fitted dose curve; in most records, active means well fitted inhibition curve with a large enough effect; inconclusive means small, poorly fitted or top-dose-only effect; inactive means no such curve, though single readings can be large or run the other way. Where a SMILES comes first, the peptide text is derived from it. [ ]: non-standard residue; d: D form. ξ: configuration not given here. ξLac(3-iPr) = CC(C)CC(O)C(=O)O; NMeV = CN[CH](C(=O)O)C(C)C; βAla = NCCC(=O)O

In assay [1] the test system is Zika virus NS2B-NS3 protease (unlinked complex). The assay is described as follows: Primary screen GU Rhodamine qHTS for Zika virus inhibitors: Unlinked NS2B-NS3 protease assay (AID 1347159). Further: nearly all actives have a fitted effect of over 60% in size. The procedure, abridged:
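Noncovalent NS2B hydrophilic domain–NS3 protease domain complex (25 nM) preincubated 15 min at room temperature with compounds (up to 114 microM) in 10 mM Tris-HCl pH 8.0, 0.01% Tween 20; 1.5 microM Rhodamine110 substrate added, fluorescence change over 15 min fitted to Hill equation.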
Background: In qHTS, concentration-response curves come from the screen itself.

Assay [2] relates to Zika virus NS2B-NS3 protease (linked construct). As to the kind of experiment: Primary screen NINDS Rhodamine qHTS for Zika virus inhibitors (AID 1347160). Further: nearly all actives have a fitted effect of over 55% in size. The method in brief: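 Purified linked NS2B-NS3 protease (NS2B hydrophilic domain joined to NS3 protease by flexible linker), 25 nM in 10 mM Tris-HCl pH 8.0, 0.01% Tween 20. Compounds titrated, 15 min preincubation at room temperature; 1.5 microM Rhodamine110 substrate, FITC fluorescence change over 15 min.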
On the % scale 0 is the no-effect control and ±100 the full control effect.

On to `COC1/C=C/C(C)(O)C(SCC(N)C(=O)O)CC(=O)OC(C)C(C)CC/C=C/1C` (stereo not drawn), for which the Potency result in assay [1] and in assay [2] was “inactive” throughout.
On to `COc1ccc(-c2cnc(-c3cccc4c3-c3ccccc3C4=O)o2)cc1`, for which the Potency result in assay [1] and in assay [2] was “inactive” in each case.
As to `Nc1ccc(-c2cccc3c(=O)cc(N4CCOCC4)oc23)cc1`, the Potency entry in assay [1] and in assay [2] was “inactive” throughout.
`C=CC(C)(CC/C=C(\C)C(=O)OC)OC1OC(COC(=O)CC(C)(O)CC(=O)O)C(OC2OC(CO)C(O)C(O)C2O)C(O)C1O` (stereo not drawn): the Potency result in assay [1] and in assay [2] was “inactive” each time.
As to `CO[C@H]1/C=C/[C@@](C)(O)/C=C/C(=O)O[C@H](C)[C@@H](C)CC/C=C/1C`, the Potency result in assay [1] and in assay [2] was “inactive” throughout.
As to `C/C=C1\[C@H](O[C@@H]2O[C@H](CO)[C@@H](O)[C@H](O)[C@H]2O)OC=C2C(=O)OCCc3ccc(O)c(c3)Oc3ccc(cc3)CCOC(=O)C[C@H]21`, the Potency entry in assay [1] and in assay [2] was “inactive” in each case.
As for `CN(C)CCn1cc(S(=O)(=O)c2cccc(F)c2)c2cccnc21`, the Potency result in assay [1] and in assay [2] was “inactive” throughout.
As for `NCc1c[nH]c(=S)n1[C@@H]1CCc2c(F)cc(F)cc2C1`, the Potency result in assay [1] and in assay [2] was “inactive” throughout.
As to `CC(C)=CCC/C(C)=C/CO[C@@H]1O[C@H](CO)[C@@H](O)[C@H](O)[C@H]1O`, the Potency entry in assay [1] and in assay [2] was “inactive” in each case.
For the compound `CCC(C)C(=O)OC1CC(C)C=C2C=CC(C)C(CCC(O)CC(O)CC(=O)O)C21` (stereo not drawn), the Potency entry in assay [1] and in assay [2] was “inactive” in each case.
As for `CC(C)CC1OC(=O)C2CCCN2C(=O)CCNC(=O)C(Cc2ccccc2)NC(=O)C(C(C)C)N(C)C(=O)C(C(C)C)N(C)C1=O` (stereo not drawn) (cyclo([ξLac(3-iPr)][NMeV][NMeV]F[βAla]P); configuration not given here), the Potency entry in assay [1] and in assay [2] was “inactive” throughout.
Turning to `CCOC(=O)Nc1cc(-c2ccc(C)c(NS(C)(=O)=O)c2)nn2c(C)nnc12`, the Potency entry in assay [1] and in assay [2] was “inactive” each time.
With `CC1=C(C)C(=O)OC(C(C)C2CCC3C4C5OC5C5(O)CC(OC6OC(CO)C(OC7OC(C)C(O)C(O)C7O)C(O)C6O)CC(O)C5(C)C4CCC23C)C1` (stereo not drawn), the Potency entry in assay [1] and in assay [2] was “inactive” throughout.
`C1CCC[C@H]2CCCN3CC[C@@H](CCCCCC[C@@H]4CCCN5CC[C@@H](CC1)O[C@@H]45)O[C@@H]23`: the activity change, negative = inhibition is -7.05% [at 0.23 µM] in assay [1] and 20.2% [at 0.092 µM] in assay [2].
As for `CC1CCCCN1S(=O)(=O)c1ccc(N2CCCC2=O)cc1` (stereo not drawn), the Potency result in assay [1] and in assay [2] was “inactive” throughout.
Turning to `C[C@@H]1O[C@@H](O[C@@H]2[C@@H](O)[C@H](O[C@H]3[C@H](O[C@H]4CC[C@@]5(C)C(CC[C@]6(C)C5CC=C5[C@@H]7CC(C)(C)CC[C@]7(C(=O)O[C@@H]7O[C@H](CO)[C@@H](O)[C@H](O)[C@H]7O[C@@H]7O[C@@H](C)[C@H](O[C@@H]8O[C@@H](C)[C@H](O)[C@@H](O)[C@H]8O)[C@@H](O)[C@H]7O)CC[C@]56C)[C@@]4(C)CO)O[C@H](C(=O)O)[C@@H](O)[C@@H]3O)O[C@H](CO)[C@H]2O)[C@H](O)[C@H](O)[C@H]1O` (stereo partly drawn), the activity change, negative = inhibition in assay [1] was 22.9% [at 19.1 µM]; in assay [2], 3.12% [at 10.7 µM].
For `C[C@@H]1C(=O)O[C@H]2[C@H](O)C34[C@H]5C[C@@H](C(C)(C)C)C36[C@@H](OC(=O)[C@@H]6O)O[C@@]4(C(=O)O5)[C@@]12O` (stereo partly drawn), the Potency entry in assay [1] and in assay [2] was “inactive” in each case.
As for `O=C(Cc1ccc(-c2ccccc2)cc1)NC1CCC1`, the Potency result in assay [1] and in assay [2] was “inactive” in each case.
For `CC[C@H](C)[C@H](NC(=O)[C@H]([C@@H](C)CC)N(C)C(C)=O)C(=O)N[C@H](C(=O)N[C@@H](CC(C)C)C(=O)[C@@]1(C)CO1)[C@@H](C)O`, the Potency entry in assay [1] and in assay [2] was “inactive” in each case.
For the compound `COc1cccc2cc3c(c(O[C@@H]4O[C@H](CO[C@@H]5O[C@H](CO)[C@@H](O)[C@H](O)[C@H]5O)[C@@H](O)[C@H](O)[C@H]4O)c12)C(C)OC3=O` (stereo partly drawn), the Potency entry in assay [1] and in assay [2] was “inactive” each time.
Consider `CCCN1CCN(c2ccc(C(=O)NC3(C(=O)NCC#N)CCCCC3)cc2)CC1`, for which the Potency entry in assay [1] and in assay [2] was “inactive” throughout.
As to `CCCN1CCC(c2cccc(S(C)(=O)=O)c2)CC1`, the Potency entry in assay [1] and in assay [2] was “inactive” each time.
For the compound `CC(=O)OC1C(=O)C2(C)C(O)CC3OCC3(OC(C)=O)C2C(OC(=O)c2ccccc2)C2(O)CC(OC(=O)C(O)C(NC(=O)c3ccccc3)c3ccccc3)C(C)=C1C2(C)C` (stereo not drawn), the Potency result in assay [1] and in assay [2] was “inactive” each time.
Take `CC(=O)O[C@H]1CC(C)(C)CC2[C@@]13[C@H](O)C[C@]1(C)[C@@]2(CCC2[C@@]4(C)CC[C@H](O[C@@H]5OC[C@H](O[C@@H]6O[C@H](CO)[C@@H](O)[C@H](O)[C@H]6O[C@@H]6OC[C@@H](O)[C@H](O)[C@H]6O)[C@H](O)[C@H]5O[C@@H]5O[C@H](CO)[C@@H](O)[C@H](O)[C@H]5O)C(C)(C)C4CC[C@]21C)O[C@@H]3O` (stereo partly drawn): the Potency result in assay [1] and in assay [2] was “inactive” throughout.
